Assay results reported in PubChem BioAssay (NCI).
This is part of a sample that, as a whole, favours compounds with a hit. Of some 83,000 tested, about 20% had one in any assay.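 Growth was measured after 48 h exposure to one concentration of compound in 96-well plates. Values under 10 count as active.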 Unmarked numbers belong to inactive results. Activity calls are given as the source filed them.

What was measured:
Assay in all cases: NCI-60 one-dose screen, 48 h (100 = growth as untreated, 0 = no growth, -100 = all killed)
Conditions in all cases: 10 µM unless noted
DU-145 prostate = tested on: DU-145 prostate
K-562 leukemia = tested on: K-562 leukemia
MALME-3M melanoma = tested on: MALME-3M melanoma
MDA-MB-231 breast = tested on: MDA-MB-231 breast
RXF 393 renal = tested on: RXF 393 renal
SF-268 CNS = tested on: SF-268 CNS
SF-295 CNS = tested on: SF-295 CNS
SF-539 CNS = tested on: SF-539 CNS
UACC-257 melanoma = tested on: UACC-257 melanoma
M14 melanoma = tested on: M14 melanoma
HCT-15 colon = tested on: HCT-15 colon
HT29 colon = tested on: HT29 colon
SNB-75 CNS = tested on: SNB-75 CNS
SNB-19 CNS = tested on: SNB-19 CNS
U251 CNS = tested on: U251 CNS
PC-3 prostate = tested on: PC-3 prostate
SK-MEL-5 melanoma = tested on: SK-MEL-5 melanoma
UACC-62 melanoma = tested on: UACC-62 melanoma
LOX IMVI melanoma = tested on: LOX IMVI melanoma
SK-MEL-28 melanoma = tested on: SK-MEL-28 melanoma

SMILES	growth (DU-145 prostate)	growth (K-562 leukemia)	growth (MALME-3M melanoma)	growth (MDA-MB-231 breast)	growth (RXF 393 renal)	growth (SF-268 CNS)	growth (SF-295 CNS)	growth (SF-539 CNS)	growth (UACC-257 melanoma)	growth (M14 melanoma)	growth (HCT-15 colon)	growth (HT29 colon)	growth (SNB-75 CNS)	growth (SNB-19 CNS) [%]	growth (U251 CNS)	growth (PC-3 prostate)	growth (SK-MEL-5 melanoma)	growth (UACC-62 melanoma)	growth (LOX IMVI melanoma)	growth (SK-MEL-28 melanoma)
COc1ccccc1NC(=O)N/C(N)=N/c1nc2ccccc2s1	19.3%	12.9%	57.6%	48.1%	4.12% (active)	49.5%	39.2%	-31.5% (active)	75.4%	8.17% (active)	16.5%	8.24% (active)	22.6%	37.5	18.3%	25%	23.7%	31.4%	34.3%	53.4%
c1ccc(Nc2nc(-c3ccccn3)cs2)nc1	26.5%	17.2%	9.26% (active)	38.9%	-18.8% (active)	20.7%	11.9%	0.697% (active)	11.5%	-32.8% (active)	20.1%	27.4%	42.7%	18.6	7.62% (active)	38%	11%	-14.6% (active)	1.84% (active)	50.3%
Cc1nc2c(c(N3CCCc4ccccc43)n1)CCC2	-8.95% (active)	4.8% (active)	54.2%	18.1%	33%	16.9%	9.59% (active)	1.1% (active)	26.3%	-17.6% (active)	4.84% (active)	3.44% (active)	20.4%	40	7.57% (active)	12.8%	-49% (active)	24.3%	21.2%	60.4%
O=c1[nH][n+](-c2ccc(Cl)cc2)no1	59.7%	10.4%	84.7%	70.7%	121%	47.7%	34.5%	66.7%	64.9%	81.5%	34.5%	95%	74.4%	91.3	83.2%	72%	96.1%	5.96% (active)	28.4%	77.3%
CC(=O)N1C(=S)NC(=O)C1Cn1c(-c2ccccc2)nc2ccccc21 (stereo not given)	110%	101%	101%	90.4%	96.5%	99.2%	105%	97.1%	107%	103%	98.3%	107%	76.2%	93.3	101%	97.8%	99.1%	91.5%	95.8%	106%
NC(=N\N=C/c1cccc([N+](=O)[O-])c1)/C(N)=N\N=C/c1cccc([N+](=O)[O-])c1	58.1%	36.1%	81.4%	93.4%	72.9%	65.9%	92.9%	89.1%	85.6%	92.8%	51.9%	99.3%	35.1%	105	76.6%	72.2%	58.2%	65%	82%	77.9%
O=C(COc1ccc(/C=C2\Oc3ccccc3C2=O)cc1)c1ccc(Cl)cc1	119%	93.7%	111%	85.7%	91.8%	106%	309%	96.7%	117%	108%	106%	107%	103%	94.3	104%	98.2%	109%	88.2%	95.8%	120%
CCN1C(=O)N(CC)C2Nn3c(s/c(=C4\C(=O)N(C)c5ccccc54)c3=O)=NC21 (stereo not given)	18.1%	14.9%	48.3%	43.6%	-17.4% (active)	55.5%	52.2%	9.32% (active)	61.8%	13.1%	29.7%	74.9%	9.74% (active)	56.5	39.7%	27.8%	36.4%	51%	55.9%	59.3%
Cc1cc(Cl)nc(NCc2cc(Nc3ccnc4cc(Cl)ccc34)ccc2F)n1	52.3%	26.9%	77.2%	54.4%	61.2%	58.2%	69.5%	70.5%	64.2%	60.9%	11.7%	9.26% (active)	83.3%	80.6	48.9%	52.7%	56.5%	70.7%	10.4%	94.1%
Cc1ccc(-n2c(-c3ccccc3)c(-c3ccccc3)c3c(SCC(=O)n4[nH]c(N)cc4=O)ncnc32)cc1	108%	77.1%	97.6%	83.3%	96.6%	107%	89.3%	96%	94.1%	94.3%	101%	94%	97.1%	91.8	87%	79.4%	87.3%	77.4%	97.7%	101%
CC1SC(c2ccc(OCc3ccccc3)cc2)N(NC(=O)C(O)(c2ccccc2)c2ccccc2)C1=O (stereo not given)	89.6%	40.9%	72.3%	76.5%	51.4%	71.4%	-20.7% (active)	74.4%	78.3%	57.2%	60.9%	38.1%	77.5%	69.3	66%	30.1%	94.9%	63.7%	58.9%	78.2%
CCN(CC)Cc1cccc(C(=O)OC)c1	111%	110%	95.3%	100%	105%	104%	97.8%	94%	73.4%	91.7%	102%	106%	87.9%	101	96.3%	78.1%	97.1%	103%	94.1%	104%
CC(=O)[C@@H]1CC[C@]2(COS(=O)(=O)c3ccc(C)cc3)CC[C@]3(C)[C@H](CC[C@@H]4[C@@]5(C)CCCNC(C)(C)[C@@H]5CC[C@]43C)[C@@H]12	86.6%	2.27% (active)	88.1%	96.4%	63.9%	73.2%	101%	77.4%	49.9%	79%	32%	2.18% (active)	83.2%	91.7	61.8%	56.8%	76.2%	58.9%	14%	85.6%
CC/C=C\C[C@H](O)C/C=C1/C(=O)C=C[C@@H]1C/C=C\CCCC(=O)OC	20.2%	2.74% (active)	9.07% (active)	11.9%	-19.6% (active)	15.1%	-1.98% (active)	7.57% (active)	-17.5% (active)	-1.46% (active)	-20.3% (active)	-54.7% (active)	57.8%	35.2	-72.8% (active)	-11.3% (active)	-84.7% (active)	-40.3% (active)	-76.9% (active)	-34.3% (active)
O=C(CSc1nccc(Nc2ccc(S(=O)(=O)Nc3nccs3)cc2)n1)c1ccc(F)cc1	105%	113%	103%	113%	112%	105%	103%	100%	96.5%	101%	98.1%	106%	94%	100	102%	96.1%	98.7%	94.5%	97.5%	106%
COC(=O)[C@]12CC[C@@H](C)[C@H](C)[C@@H]1C1=CC[C@@H]3[C@@]4(C)C(C=O)=C[C@@](C)(COC(=O)c5ccco5)C4=CC[C@@]3(C)[C@]1(C)CC2	10.7%	11.1%	-43.5% (active)	-8.21% (active)	-56.3% (active)	-10.9% (active)	11.7%	-15.3% (active)	-34.6% (active)	-33.9% (active)	-31.9% (active)	-0.473% (active)	20%	36.5	-4.29% (active)	14.1%	-87.1% (active)	-11.1% (active)	-86.3% (active)	-45.5% (active)
